Laboratory results: PubChem BioAssay (Tox21)
Where “and” joins values, the source holds several entries; their conditions need not be identical. Equal entries are not always repeated. Records with an inconclusive call do not appear. Calls of active or inactive are those of the source. Unless noted, calls come from the whole dose curve; as a rule, active = well fitted curve in the direction sought with a large enough effect in the repeat runs; inconclusive = weak or mixed curves; inactive = no such curve, though single readings can be large; an effect the other way counts as inactive or inconclusive.

Assays:
[1] = target: Acetylcholinesterase (Homo sapiens) (UniProt P22303); experiment: Acetylcholinesterase (AChE) small molecule antagonists: fluorescence cell-based qHTS assay (AID 1347398; calls by dose curve; note: nearly all actives have a fitted effect of over 50% in size; note: potency is the fitted concentration of half-maximal effect); conditions: Potency: AChE activity
Chain of Acetylcholinesterase (Homo sapiens) (P22303 whole entry, looked up): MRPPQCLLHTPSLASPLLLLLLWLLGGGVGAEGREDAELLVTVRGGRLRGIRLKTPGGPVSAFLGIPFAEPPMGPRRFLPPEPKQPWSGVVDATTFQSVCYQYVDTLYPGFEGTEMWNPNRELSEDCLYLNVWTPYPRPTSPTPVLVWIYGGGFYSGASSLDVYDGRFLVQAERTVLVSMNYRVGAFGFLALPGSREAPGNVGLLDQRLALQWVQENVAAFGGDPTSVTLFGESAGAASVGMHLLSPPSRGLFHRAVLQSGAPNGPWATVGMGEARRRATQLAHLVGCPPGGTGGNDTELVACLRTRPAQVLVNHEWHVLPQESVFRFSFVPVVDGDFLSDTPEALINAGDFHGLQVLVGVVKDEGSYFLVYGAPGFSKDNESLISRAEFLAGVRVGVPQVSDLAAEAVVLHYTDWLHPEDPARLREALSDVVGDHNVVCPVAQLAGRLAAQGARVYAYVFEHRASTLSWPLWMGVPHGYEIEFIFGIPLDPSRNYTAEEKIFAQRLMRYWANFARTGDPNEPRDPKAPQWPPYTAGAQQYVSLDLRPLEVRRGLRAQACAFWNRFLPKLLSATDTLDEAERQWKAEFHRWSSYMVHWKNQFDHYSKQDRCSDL
Outline: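 Cells (SH-SY5Y) attached overnight, were dosed with compound or DMSO vehicle for 30 min at 37 C, and then incubated 40 min at room temperature with acetylthiocholine and Thiolite Green; green fluorescence indexed AChE activity.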

[2] = target: Acetylcholinesterase (Homo sapiens) (UniProt P22303); experiment: Acetylcholinesterase (AChE) small molecule antagonists: enzyme-based qHTS assay with human liver microsomes (AID 1347399; calls by dose curve; note: nearly all actives have a fitted effect of over 60% in size; note: potency is the fitted concentration of half-maximal effect); conditions: Potency: qHTS inhibition
Outline: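 Recombinant human AChE (50 mU/mL in the enzyme mix) and human liver microsomes (0.25 mg/mL final) were preincubated with compound and NADPH (0.25 mg/mL final) for 30 min at 37 C. Acetylthiocholine/DTNB was then added; thiocholine was read colorimetrically after 10 min at room temperature.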

[3] = target: Cytochrome P450 2C19 (Homo sapiens) (UniProt P33261); experiment: Cytochrome P450 Family 2 Subfamily C Member 19 (CYP2C19) small molecule antagonists: luciferase reporter qHTS assay (AID 1671197); note: nearly all actives have a fitted effect of over 65% in size; note: potency is the fitted concentration of half-maximal effect
Chain of Cytochrome P450 2C19 (Homo sapiens) (P33261 whole entry, looked up): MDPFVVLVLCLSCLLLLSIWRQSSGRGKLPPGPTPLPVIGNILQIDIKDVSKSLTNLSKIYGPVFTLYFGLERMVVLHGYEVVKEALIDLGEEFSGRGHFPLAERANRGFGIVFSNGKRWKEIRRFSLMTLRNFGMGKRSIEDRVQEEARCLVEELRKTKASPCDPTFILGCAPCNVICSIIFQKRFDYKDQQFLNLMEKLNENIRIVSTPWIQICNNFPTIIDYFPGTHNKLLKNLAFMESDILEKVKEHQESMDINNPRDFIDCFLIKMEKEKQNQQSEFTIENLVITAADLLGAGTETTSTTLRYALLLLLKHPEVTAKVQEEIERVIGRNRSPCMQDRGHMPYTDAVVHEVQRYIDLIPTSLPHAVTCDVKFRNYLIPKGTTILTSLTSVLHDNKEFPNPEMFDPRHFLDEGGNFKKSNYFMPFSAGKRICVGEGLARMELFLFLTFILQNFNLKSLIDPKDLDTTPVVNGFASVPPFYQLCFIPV
Outline: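 CYP2C19 P450-Glo, 1536-well qHTS. Cpd + enzyme/proluciferin substrate 10 min RT; + NADPH regen, 37C 1 h; stop with luciferin detection reagent, 20 min RT, luminescence (RLU). Pos ctrl ketoconazole.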

[4] = target: Cytochrome P450 2C9 (Homo sapiens) (UniProt P11712); experiment: Cytochrome P450 Family 2 Subfamily C Member 9 (CYP2C9) small molecule antagonists: luciferase reporter qHTS assay (AID 1671198); note: nearly all actives have a fitted effect of over 50% in size; note: potency is the fitted concentration of half-maximal effect
Chain of Cytochrome P450 2C9 (Homo sapiens) (P11712 whole entry, looked up): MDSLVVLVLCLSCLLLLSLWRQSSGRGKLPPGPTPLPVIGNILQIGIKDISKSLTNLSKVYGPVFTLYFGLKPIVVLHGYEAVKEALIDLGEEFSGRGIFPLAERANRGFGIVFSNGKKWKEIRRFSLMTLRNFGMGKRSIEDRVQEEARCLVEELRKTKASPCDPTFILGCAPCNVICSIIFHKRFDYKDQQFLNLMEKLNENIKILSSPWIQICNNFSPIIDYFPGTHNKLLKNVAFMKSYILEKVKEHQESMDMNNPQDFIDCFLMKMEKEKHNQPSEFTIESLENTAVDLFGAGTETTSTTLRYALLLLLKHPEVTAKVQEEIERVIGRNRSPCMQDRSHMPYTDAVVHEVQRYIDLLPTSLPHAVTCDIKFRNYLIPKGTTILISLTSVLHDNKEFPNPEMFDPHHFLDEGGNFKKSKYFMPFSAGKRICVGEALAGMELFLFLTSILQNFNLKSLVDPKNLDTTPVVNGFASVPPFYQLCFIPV
Outline: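 P450-Glo proluciferin substrate with CYP2C9 enzyme; 10 min RT preincubation, then NADPH regeneration 1 h at 37C; luciferin detection reagent 20 min RT, luminescence in relative luminescence units.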

[5] = target: Cytochrome P450 1A2 (Homo sapiens) (UniProt P05177); experiment: Cytochrome P450 Family 1 Subfamily A Member 2 (CYP1A2) small molecule antagonists: luciferase reporter qHTS assay (AID 1671199); note: nearly all actives have a fitted effect of over 50% in size; note: potency is the fitted concentration of half-maximal effect
Chain of Cytochrome P450 1A2 (Homo sapiens) (P05177 whole entry, looked up): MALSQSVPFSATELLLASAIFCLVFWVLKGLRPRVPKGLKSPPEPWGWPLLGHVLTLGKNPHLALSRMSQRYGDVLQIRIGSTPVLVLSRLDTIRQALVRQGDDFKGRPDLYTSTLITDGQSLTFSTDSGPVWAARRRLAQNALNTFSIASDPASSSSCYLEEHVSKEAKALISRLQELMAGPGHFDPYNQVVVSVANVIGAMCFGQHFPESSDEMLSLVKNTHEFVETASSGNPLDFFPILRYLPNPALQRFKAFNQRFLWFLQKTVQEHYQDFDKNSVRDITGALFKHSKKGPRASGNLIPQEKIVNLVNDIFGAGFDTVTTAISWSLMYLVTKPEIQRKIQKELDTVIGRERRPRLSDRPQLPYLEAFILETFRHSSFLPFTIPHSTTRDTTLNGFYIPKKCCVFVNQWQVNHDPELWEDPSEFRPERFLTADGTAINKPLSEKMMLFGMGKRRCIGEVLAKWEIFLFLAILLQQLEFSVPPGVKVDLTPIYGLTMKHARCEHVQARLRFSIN
Outline: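 Read-out is luminescence from luciferin detection reagent (20 min) proportional to CYP1A2 activity; compounds in DMSO preincubated 10 min with enzyme and proluciferin substrate, then NADPH regeneration solution, 1 h, room temperature.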

[6] = target: Voltage-gated inwardly rectifying potassium channel KCNH2 (Homo sapiens) (UniProt Q12809); experiment: Human Ether-a-go-go-Related Gene (hERG) channel small molecule antagonists: fluorescence cell-based qHTS assay (AID 1671200); note: nearly all actives have a fitted effect of over 50% in size; note: potency is the fitted concentration of half-maximal effect
Chain of Voltage-gated inwardly rectifying potassium channel KCNH2 (Homo sapiens) (Q12809 whole entry, looked up): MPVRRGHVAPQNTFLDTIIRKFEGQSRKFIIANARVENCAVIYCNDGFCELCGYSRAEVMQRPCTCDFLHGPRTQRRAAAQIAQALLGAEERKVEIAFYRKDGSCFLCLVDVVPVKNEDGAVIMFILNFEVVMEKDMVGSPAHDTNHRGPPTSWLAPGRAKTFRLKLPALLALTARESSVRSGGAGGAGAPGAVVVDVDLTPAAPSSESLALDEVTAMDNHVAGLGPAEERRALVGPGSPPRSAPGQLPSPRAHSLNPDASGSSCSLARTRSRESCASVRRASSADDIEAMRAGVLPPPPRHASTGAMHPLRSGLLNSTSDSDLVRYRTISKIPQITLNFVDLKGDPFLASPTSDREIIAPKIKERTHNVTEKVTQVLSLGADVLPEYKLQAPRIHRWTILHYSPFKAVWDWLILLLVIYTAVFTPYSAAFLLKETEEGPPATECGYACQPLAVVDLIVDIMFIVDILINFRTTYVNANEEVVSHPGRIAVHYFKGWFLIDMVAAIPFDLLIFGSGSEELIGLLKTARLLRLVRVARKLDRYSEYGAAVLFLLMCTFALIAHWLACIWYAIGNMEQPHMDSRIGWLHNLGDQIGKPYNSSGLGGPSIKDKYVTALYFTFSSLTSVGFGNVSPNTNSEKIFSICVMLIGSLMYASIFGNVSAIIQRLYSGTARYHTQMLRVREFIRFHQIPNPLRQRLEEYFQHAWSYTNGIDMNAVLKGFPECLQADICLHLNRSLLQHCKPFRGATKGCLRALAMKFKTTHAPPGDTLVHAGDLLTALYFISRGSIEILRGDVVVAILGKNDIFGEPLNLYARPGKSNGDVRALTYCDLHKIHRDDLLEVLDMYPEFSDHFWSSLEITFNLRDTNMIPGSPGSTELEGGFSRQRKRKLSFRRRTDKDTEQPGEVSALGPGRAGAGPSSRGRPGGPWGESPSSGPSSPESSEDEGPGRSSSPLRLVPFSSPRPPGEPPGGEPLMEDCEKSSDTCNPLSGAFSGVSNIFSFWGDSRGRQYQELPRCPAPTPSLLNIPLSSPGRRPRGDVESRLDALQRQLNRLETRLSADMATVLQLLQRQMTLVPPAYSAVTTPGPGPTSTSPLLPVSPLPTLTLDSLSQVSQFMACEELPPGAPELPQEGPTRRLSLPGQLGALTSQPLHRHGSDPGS
Outline: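 Cell line hERG-U2OS; dye FluxOR II, 1 h RT dark; Tl+ stimulus; ex 480/em 540 nm, read each second for 2 min.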

[7] = target: Cytochrome P450 2D6 (Homo sapiens) (UniProt P10635); experiment: Cytochrome P450 Family 2 Subfamily D Member 6 (CYP2D6) small molecule antagonists: luciferase reporter qHTS assay (AID 1671196)
Chain of Cytochrome P450 2D6 (Homo sapiens) (P10635 whole entry, looked up): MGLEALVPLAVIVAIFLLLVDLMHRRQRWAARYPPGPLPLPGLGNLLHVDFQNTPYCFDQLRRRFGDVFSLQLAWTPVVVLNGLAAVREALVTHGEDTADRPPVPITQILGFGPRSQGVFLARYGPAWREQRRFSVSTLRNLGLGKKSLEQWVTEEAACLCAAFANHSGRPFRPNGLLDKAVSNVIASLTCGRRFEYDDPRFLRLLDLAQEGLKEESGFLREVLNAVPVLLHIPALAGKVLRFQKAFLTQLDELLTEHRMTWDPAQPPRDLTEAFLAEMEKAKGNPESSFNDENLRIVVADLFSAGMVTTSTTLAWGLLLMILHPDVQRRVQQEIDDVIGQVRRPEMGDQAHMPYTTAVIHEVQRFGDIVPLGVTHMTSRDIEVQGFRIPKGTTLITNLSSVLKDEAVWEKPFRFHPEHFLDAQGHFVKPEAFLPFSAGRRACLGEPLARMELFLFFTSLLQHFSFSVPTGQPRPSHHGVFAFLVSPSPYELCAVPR
Outline: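 Chemicals tested for interference with CYP2D6 activity; proluciferin substrate, NADPH regeneration, 1 h at room temperature, luminescent detection.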

[8] = target: Cytochrome P450 3A4 (Homo sapiens) (UniProt P08684); experiment: Cytochrome P450 Family 3 Subfamily A Member 4 (CYP3A4) small molecule antagonists: luciferase reporter qHTS assay (AID 1671201); note: nearly all actives have a fitted effect of over 50% in size; note: potency is the fitted concentration of half-maximal effect
Chain of Cytochrome P450 3A4 (Homo sapiens) (P08684 whole entry, looked up): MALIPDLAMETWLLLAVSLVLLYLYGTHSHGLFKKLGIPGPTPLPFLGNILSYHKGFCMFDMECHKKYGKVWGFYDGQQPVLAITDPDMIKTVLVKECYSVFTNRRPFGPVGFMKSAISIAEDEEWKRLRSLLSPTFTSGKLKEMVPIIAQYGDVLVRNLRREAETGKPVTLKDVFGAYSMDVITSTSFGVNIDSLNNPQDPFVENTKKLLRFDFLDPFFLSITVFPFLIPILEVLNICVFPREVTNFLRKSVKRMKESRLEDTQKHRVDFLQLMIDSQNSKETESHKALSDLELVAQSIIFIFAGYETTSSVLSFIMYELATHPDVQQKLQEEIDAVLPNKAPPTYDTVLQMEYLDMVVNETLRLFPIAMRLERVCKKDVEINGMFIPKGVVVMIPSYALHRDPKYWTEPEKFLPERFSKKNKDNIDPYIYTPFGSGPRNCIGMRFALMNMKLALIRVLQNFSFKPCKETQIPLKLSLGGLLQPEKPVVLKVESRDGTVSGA
Outline: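 Room-temperature assay throughout: 10 min compound–enzyme/substrate preincubation, 1 h reaction after NADPH regeneration solution, 20 min detection. Luciferin formed from proluciferin substrate is quantified by luminescence.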

Measured: Potency

N#CCC#N
active: [4] 63.3 µM
not listed: [7] | [8]
inactive: all other assays above

c1cc2ccc3cccc4ccc(c1)c2c34
active: [3] 16.7 µM | [4] 74.4 µM | [5] 0.564 µM
inactive: [1] | [2] | [6]

O=S1(=O)OC(c2cc(Br)c(O)c(Br)c2)(c2cc(Br)c(O)c(Br)c2)c2ccccc21
inactive: [1] | [2] | [6]
active: [3] 73 µM | [4] 16.3 µM | [5] 32.6 µM

CCOC(=O)COc1cc(-c2nn(C)c(OC(F)F)c2Cl)c(F)cc1Cl
inactive: [1] | [2]
active: [3] 31.7 µM | [4] 6.33 µM | [5] 1.78 µM | [6] 34.7 µM

CC(=O)c1cc2c(cc1C)C(C)(C)C(C)CC2(C)C (configuration not stated)
inactive: [1] | [2] | [7]
active: [4] 35.6 µM | [6] 13.8 µM | [8] 25.2 µM

CCC(Cl)CCl (configuration not stated)
not listed: [7]
inactive: all other assays above

CCOP(=S)(OCC)Oc1nc(Cl)c(Cl)cc1Cl
inactive: [6]
active: [1] 35.7 µM and 35.6 µM | [2] 56.6 nM and 894 nM | [3] 2.25 µM and 5.03 µM | [4] 7.99 µM and 10 µM | [5] 2.53 µM and 3.56 µM | [8] 1.13 µM and 2 µM

Cc1ccccc1C(=O)Nc1cccc(OC(C)C)c1
inactive: [1] | [2] | [6]
active: [3] 7.96 µM | [4] 22.4 µM | [5] 5.64 µM

Nc1ccc([N+](=O)[O-])cc1[N+](=O)[O-]
active: [5] 6.92 µM
not listed: [7] | [8]
inactive: all other assays above

II
inactive: [1] | [2] | [6]
active: [3] 56.4 µM | [4] 31.7 µM | [5] 71 µM

O=[N+]([O-])c1ccc(F)c([N+](=O)[O-])c1
active: [4] 32 µM
not listed: [7]
inactive: all other assays above

CCOP(O)OCC
not listed: [7]
inactive: all other assays above

O=C1c2ccccc2C(=O)C1C(=O)C(c1ccccc1)c1ccccc1
active: [3] 21.9 µM | [4] 1.38 µM | [5] 15.5 µM
not listed: [7]
inactive: all other assays above

CCCN(CCCl)c1c([N+](=O)[O-])cc(C(F)(F)F)cc1[N+](=O)[O-]
inactive: [1] | [2] | [6]
active: [3] 17.8 µM | [4] 20 µM | [5] 12.6 µM

O=[Se]=O
not listed: [3] | [4]
inactive: all other assays above

CS/C(C)=N/OC(=O)N(C)SN(C)C(=O)O/N=C(\C)SC
active: [1] 710 nM | [2] 31.7 µM | [3] 71 µM | [4] 79.6 µM

ClC=C(Cl)Cl
not listed: [7]
inactive: all other assays above

O=C(NC(=O)c1c(F)cccc1F)Nc1cc(Cl)c(Oc2ncc(C(F)(F)F)cc2Cl)c(Cl)c1
not listed: [3] | [4]
inactive: all other assays above

Clc1cc(C(Cl)(Cl)Cl)cnc1Cl
inactive: [1] | [2] | [7] | [6]
active: [5] 7.96 µM | [8] 8.94 µM

COc1nn(C(=O)NS(=O)(=O)c2ccccc2OC(F)(F)F)c(=O)n1C
active: [4] 32.5 µM
not listed: [7] | [8]
inactive: all other assays above

COc1cc(Cl)c(OC)cc1Cl
inactive: [1] | [2] | [6]
active: [3] 79.6 µM | [4] 71 µM | [5] 12.6 µM

CC(=O)[C@H]1CC[C@H]2[C@@H]3CC[C@H]4C[C@](C)(O)CC[C@]4(C)[C@H]3CC[C@]12C
not listed: [5] | [7]
inactive: all other assays above

O=C1C(Cl)C(CCl)CN1c1cccc(C(F)(F)F)c1 (configuration not stated)
inactive: [1] | [2] | [4] | [8]
active: [3] 8.94 µM | [5] 1 µM

ClCc1cccc(Cl)c1
not listed: [7]
inactive: all other assays above

BrCC(Br)C1CCC(Br)C(Br)C1 (configuration not stated)
inactive: [1] | [2] | [8]
active: [3] 11.2 µM | [4] 31.6 µM

CCCN(CC1CC1)c1c([N+](=O)[O-])cc(C(F)(F)F)cc1[N+](=O)[O-]
inactive: [1] | [2] | [6]
active: [3] 20 µM | [4] 31.7 µM

C[C@]12CC[C@H]3[C@@H](CCC4=CC(=O)CC[C@@H]43)[C@@H]1CC[C@@H]2OC(=O)CCC1CCCCC1
active: [4] 17.4 µM
inactive: [1] | [2]

CCCCOC(=O)c1ccccc1C(=O)OCc1ccccc1
active: [3] 1.78 µM and 1.12 µM | [4] 8.92 µM and 10 µM | [5] 15.9 µM and 12.7 µM
inactive: [1] | [2] | [8]

C=COC(C)=O
active: [5] 41.3 µM
not listed: [7]
inactive: all other assays above

C/C(=C\c1ccccc1)[N+](=O)[O-]
inactive: [1] | [2] | [6]
active: [4] 35.6 µM | [5] 35.6 µM

N#CCc1ccccc1
not listed: [5] | [7]
inactive: all other assays above

CCOS(C)(=O)=O
not listed: [7]
inactive: all other assays above

O=NN1CCNCC1
inactive: [1] | [2] | [6]
active: [3] 44.3 µM

IC(I)=C(I)I
active: [3] 7.1 µM | [4] 3.56 µM | [5] 10 µM
not listed: [7]
inactive: all other assays above

C=CCC1([C@H](C)CCC)C(=O)NC(=O)NC1=O
inactive: [1] | [2] | [3] | [5] | [6]

N#C/C(N)=C(/N)C#N
inactive: [1] | [2] | [6]
active: [3] 30.8 µM | [5] 21.8 µM

CC1(C)[C@H](C=C(Cl)Cl)[C@@H]1C(=O)O[C@@H](C#N)c1cccc(Oc2ccccc2)c1
active: [3] 7.96 µM | [4] 3.56 µM
not listed: [7]
inactive: all other assays above

O=[N+]([O-])C(Br)(CO)CO
inactive: [1] | [6] | [8]
active: [2] 71 µM | [3] 6.33 µM | [4] 5.03 µM | [5] 17.8 µM

CC(C)(CCl)C(=O)Cl
not listed: [7]
inactive: all other assays above

OCCCBr
active: [3] 3.99 µM | [5] 61.8 µM
inactive: [1] | [2] | [6]

NNC(=O)c1cccnc1
active: [3] 71.3 µM | [5] 12.7 µM | [8] 2.53 µM
inactive: [1] | [2] | [6]

CCO[C@H]1O[C@@H]2OC3(C)CC[C@H]4[C@H](C)CC[C@@H]([C@H]1C)[C@@]24OO3
inactive: [1] | [2] | [6]
active: [3] 21.9 µM | [4] 11 µM

Nc1ccc(N=Nc2ccc(-c3ccc(N=Nc4c(S(=O)(=O)O)cc5cc(S(=O)(=O)O)c(N=Nc6ccccc6)c(O)c5c4N)cc3)cc2)c(N)c1
inactive: [1] | [2] | [3] | [6]

c1ccc(CN2CCNCC2)cc1
not listed: [7]
inactive: all other assays above

CCC(Br)(CC)C(=O)NC(N)=O
not listed: [7]
inactive: all other assays above

CCBr
inactive: [1] | [2] | [3] | [6] | [8]

COC(C)(C)CCC[C@H](C)C/C=C/C(C)=C/C(=O)OC(C)C
active: [3] 17.8 µM | [4] 22.4 µM | [5] 35.6 µM | [8] 20 µM
inactive: [1] | [2] | [6]

CC(C)(Cl)[N+](=O)[O-]
inactive: [1] | [2] | [6] | [8]
active: [3] 89.8 µM

O=C(NCc1cccnc1)Nc1ccc([N+](=O)[O-])cc1
active: [3] 2 µM | [4] 5.03 µM | [5] 17.8 µM | [8] 0.796 µM
inactive: [1] | [2] | [6]

CCCCNP(N)(N)=S
active: [3] 50.2 µM | [4] 35.6 µM
not listed: [7]
inactive: all other assays above

CC(C)(C)C(O)C(Oc1ccc(Cl)cc1)n1cncn1 (configuration not stated)
inactive: [1] | [2] | [6]
active: [3] 0.796 µM | [4] 33.6 µM

C=CC(=O)OCC(C)O (configuration not stated)
not listed: [5] | [7]
inactive: all other assays above

COc1ccc(-c2ccccc2)cc1NNC(=O)OC(C)C
inactive: [1] | [2] | [6]
active: [3] 0.262 µM | [4] 2.62 µM | [5] 5.88 µM | [8] 1.04 µM

CO/N=C(/C(=O)OC)c1ccccc1COc1ccccc1C
active: [3] 0.633 µM | [4] 28.3 µM | [5] 20 µM
not listed: [7]
inactive: all other assays above

Oc1ccc(Cl)c(Cl)c1Cl
inactive: [1] | [2] | [6]
active: [3] 26.1 µM | [5] 26.1 µM

CC(Cl)C(C)Cl (configuration not stated)
not listed: [7]
inactive: all other assays above
